Inconclusive results are not listed. Entries that show only a call come without a potency. Calls of active or inactive are those of the source. Calls come from the whole dose curve. Numbered stars: 1 amine (or outer) side, 2 acyl side, 3 side chain; on linkers, the order of the positions; unused ones are H or OH. Bridge positions count the residues as written; N and C are the ends. Square brackets hold non-standard residues; d marks the D form. Peptide text beside a SMILES is read from it. I, II: the chains in the order shown. Actinocin(9to1) = Cc1c2oc3c(C)ccc(C(=O)[*:1])c3nc-2c(C(=O)[*:2])c(N)c1=O; NMeV = CN[C@H](C(=O)O)C(C)C; Sar = CNCC(=O)O
Molecular target: Beta-2 adrenergic receptor (Homo sapiens) (UniProt P07550)
Sequence (P07550 whole entry, looked up): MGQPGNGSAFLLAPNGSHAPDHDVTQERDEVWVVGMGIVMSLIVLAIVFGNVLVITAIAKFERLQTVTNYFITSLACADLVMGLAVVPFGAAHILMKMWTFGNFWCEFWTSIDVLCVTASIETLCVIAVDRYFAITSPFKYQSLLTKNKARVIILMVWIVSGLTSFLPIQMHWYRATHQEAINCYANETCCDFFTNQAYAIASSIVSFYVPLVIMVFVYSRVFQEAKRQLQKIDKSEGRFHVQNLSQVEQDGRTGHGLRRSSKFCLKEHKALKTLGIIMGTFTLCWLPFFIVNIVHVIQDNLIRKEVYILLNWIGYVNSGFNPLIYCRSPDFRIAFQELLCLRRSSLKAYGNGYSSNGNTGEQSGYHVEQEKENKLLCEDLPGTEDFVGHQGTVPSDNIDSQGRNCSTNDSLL
Assay: Adrenergic beta2 receptor (ADRB2) small molecule agonists, cell-based qHTS assay (AID 1963593)
Details: CHO-ADRB2 cells, cAMP HTRF, 30 min; series mostly up to 92.4 µM
From the text: National Center for Advancing Translational Sciences [NCATS]
Division of Preclinical Innovation [DPI]
U.S. Environmental Protection Agency [EPA]
National Institutes of Environmental Health Sciences [NIEHS]
National Toxicology Program [NTP]
U.S. Food and Drug Administration [FDA]
Beta adrenergic receptors (Beta-ARs) belong to the G-protein coupled receptor (GPCR) superfamily, includes three subtypes - beta1, beta2, and beta3. Beta1-AR is the predominant receptor subtype expressed in the heart, and beta2-AR is expressed in the kidney, lung, blood vessel and in the heart, and beta3 is found in the adipocytes. Beta1 and 2 ARs couple to Gs protein and elevate cyclic adenosine mono phosphate (cAMP), which activates protein kinase A and leads to the downstream signaling responsible for the physiological actions. Beta-AR agonists or antagonists are the most prescribed therapeutic agents for heart failure and asthma, and these were one of the first target receptors for the rational drug design. Tox21 10K compound library was screened using the cAMP-Gs dynamic assay (Cisbio Bioassays, Shelton, CT) to identify agonists/antagonists of the Gs-coupled human adrenergic, beta2 receptor (ADRB2) in the CHO-ADRB2 cell line (Codex BioSolutions, Inc. Gaithersburg, MD), which stably over-expresses ADRB2. The principle of cAMP-Gs dynamic assay is based on HTRF technology, which facilitates the fluorescence resonance energy transfer (FRET) between donor Europium cryptate and acceptor d2-labeled cAMP. The cAMP generated within cells competes with the red acceptor, d2-labled cAMP, for binding to the monoclonal anti-cAMP-cryptate (Europium donor). An increase in intracellular cAMP leads to the disruption of FRET signal, and the signal is inversely proportional to the cAMP concentration. Isoproterenol HCl (Sigma-Aldrich, St. Louis, MO) was used as a positive control in the screening.
Tox21 Assay Protocol Summary:
CHO-ADRB2 cells were dispensed at 1,000/well in 4uL assay medium into white/solid 1536-well plates (Greiner Bio-One North America Inc., Monroe, NC) using a Multidrop Combi dispenser (ThermoFisher Scientific, Waltham, MA). The assay plates were incubated at 37C and 5% CO2 for an overnight (18-20hr). Then positive control and test compounds dissolved in DMSO were transferred to the assay plates at 23nL using a Pintool station (Wako, San Diego, CA). Following the compound and positive control transfer, 1uL stimulation mix containing 100uM IBMX and 25uM Ro-20-1724 was added to each well of the assay plates using BioRAPTR Flying Reagent Dispenser (FRD, Beckman Coulter, Brea, CA). The assay plates were incubated at room temperature for 0.5hr. Then 2.5ul each d2-labled cAMP and anti-cAMP-cryptate solutions were added separately to each well of the assay plates using an FRD and the assay plates were incubated at room temperature for 1hr.

| Compound | Potency | activation |
| --- | --- | --- |
| O=C(O)c1ccccc1-n1cc(C(=O)O)c(=O)c2cc(Nc3c(F)cc(F)cc3Cl)c(Cl)cc21 | inactive |  |
| Cc1ccccc1C(N)=O | inactive |  |
| CCCCCCCCCCCCCCCCC | inactive |  |
| CCC(C)S (stereo not given) |  | 11% [at 3.27 µM] (inactive) |
| CCc1ccc(C)nc1 | inactive |  |
| CC(=O)Nc1ncc([N+](=O)[O-])s1 | inactive |  |
| CCCCc1ncc(/C=C(\Cc2cccs2)C(=O)O)n1Cc1ccc(C(=O)O)cc1 | inactive |  |
| CSc1cnccn1 | inactive |  |
| CCN1CCCC(OC(=O)C(c2ccccc2)c2ccccc2)C1 (stereo not given) | inactive |  |
| Clc1ccc2c(Cl)ccnc2c1 | inactive |  |
| O=Cc1ccc(Cl)c(Cl)c1 | inactive |  |
| CN=C(NC#N)NCCSCc1nc[nH]c1C | inactive |  |
| CCCCCCOC(=O)c1ccccc1O | inactive |  |
| Cc1c2oc3c(C)ccc(C(=O)N[C@@H]4C(=O)N[C@H](C(C)C)C(=O)N5CCC[C@H]5C(=O)N(C)CC(=O)N(C)[C@@H](C(C)C)C(=O)O[C@@H]4C)c3nc-2c(C(=O)N[C@@H]2C(=O)N[C@H](C(C)C)C(=O)N3CCC[C@H]3C(=O)N(C)CC(=O)N(C)[C@@H](C(C)C)C(=O)O[C@@H]2C)c(N)c1=O (I: T[dV]P[Sar][NMeV] / II: T[dV]P[Sar][NMeV]; ester I:1-I:C, II:1-II:C; linker I:N-II:N via Actinocin(9to1)) | inactive |  |
| CN1[C@@H]2CC[C@H]1CC(NC(=O)n1c(=O)[nH]c3ccccc31)C2 (stereo not given in full) | inactive |  |
| CCCOC(=O)C(C)O (stereo not given) | inactive |  |
| O=C(O)c1cc(O)c(O)c(O)c1 | inactive |  |
| COc1ccc(C(=O)NCc2ccc(OCCN(C)C)cc2)cc1OC | inactive |  |
| COc1ccc(C)cc1 | inactive |  |
| CCC(C)NC(N)=O (stereo not given) | inactive |  |

| Compound | Potency | activation |
| --- | --- | --- |
| CCOC(=O)CC(C(C)=O)C(C)=O | inactive |  |
| CCC(N)(CO)CO | inactive |  |
| COc1cc(OC)nc(O[C@H](C(=O)O)C(OC)(c2ccccc2)c2ccccc2)n1 | inactive |  |
| O=C(O)c1cccc(C(F)(F)F)c1 | inactive |  |
| NC(=O)c1ncn([C@@H]2O[C@H](CO)[C@@H](O)[C@H]2O)c1O | inactive |  |
| COC(=O)CC(C(C)=O)C(=O)OC (stereo not given) | inactive |  |
| O=P(O)(O)O | inactive |  |
| Cc1ccc2n[nH]nc2c1 | inactive |  |
| CCCCC(CC)COP(=O)(OCC(CC)CCCC)OCC(CC)CCCC (stereo not given) | inactive |  |
| C1COC1 | inactive |  |
| COC(=O)c1ccccc1C(=O)O | inactive |  |
| CCC(C)(Oc1ccc(C2(c3ccc(OC(C)(CC)C(=O)O)cc3)CCCCC2)cc1)C(=O)O (stereo not given) | inactive |  |
| CCO[Si](C)(C)OCC | inactive |  |
| CCCOCCC | inactive |  |
| CC1CNCC(C)O1 (stereo not given) | inactive |  |
| Cc1ccc(S(=O)(=O)NC(=O)NC2CCCC2)cc1 | inactive |  |
| CC1COc2ccccc2N1C(=O)C(Cl)Cl (stereo not given) | inactive |  |
| CCCCCCCOC(C)=O | inactive |  |
| NC(=O)NNC(N)=O | inactive |  |
| Nc1nccs1 | inactive |  |
